# Results as given in PubChem BioAssay (NCI).
# Compounds without any hit were thinned out: in the full panel of roughly 83,000, 20% have a hit.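 Method: cells in 96-well plates; compound added at one concentration; 48 h incubation; percent growth measured; values under 10 scored active.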 A number with no mark means an inactive call. The source made the active and inactive calls.
# System: T-47D breast
# Assay: NCI-60 one-dose screen, 48 h (100 = growth as untreated, 0 = no growth, -100 = all killed)
# Conditions: 10 µM unless noted
row,SMILES,growth
1,COc1cc(CNC(=O)CCCC/C=C/C(C)C)ccc1OCc1nnc(Nc2ccc([N+](=O)[O-])cc2)o1,48.6%
2,COP(=O)(OC)C(C)(C)CC(=O)CC(C#N)(C#N)C(C#N)C#N,106%
3,COC(=O)CCC(=O)C(=O)OC,61.3% [10 mM]
4,Clc1ccc(CNc2c3ccccc3nc3ccccc23)cc1,43.4%
5,COc1ccc2nc(NC(=O)CSc3nnc4n3S(=O)(=O)c3ccccc3N4C)sc2c1,99.2%
6,CCc1nc2c(=O)[nH]cnc2o1,105%

# System: BT-549 breast
# Assay: as above
# Conditions: 10 µM unless noted
row,SMILES,growth
1,COC(=O)c1c2c(c(C)[n+]([O-])c1C)C(=O)C(NCc1ccc(Cl)cc1)=CC2=O,77.9%
2,C=C1C(=O)O[C@H]2[C@H]1CC/C(COC(=O)CCSCCC(=O)OC/C1=C/CC[C@@]3(C)O[C@H]3[C@H]3OC(=O)C(=C)[C@@H]3CC1)=C\CC[C@@]1(C)O[C@@H]21,-9.47% (active)
3,Cc1c(-n2nnc(-c3nc4ccccc4s3)c2N)c(=O)n(-c2ccccc2)n1C,107%
4,O=C(c1cc2ccccc2o1)c1nn(-c2ccccc2)/c(=N/N=Cc2cn(-c3ccccc3)nc2-c2cc3ccccc3oc2=O)s1,108%
5,C=CCn1c(SCC(=O)NCc2cc(C)c(O)c(C)c2)nc2ccc(Cl)cc2c1=O,113%
6,CNC(=O)c1c(NC(=O)c2ccc(C(F)(F)F)cc2)sc2c1CCC(=O)C2,-14.1% (active)
7,O=C(Nc1ccc(-c2nc(N3CCOCC3)c3cccn3n2)cc1)Nc1cccnc1,-10.2% (active)
8,COc1ccc(/C(C)=C(/c2ccc(OCCCN(C)C)cc2)c2ccc(OC(=O)Cc3ccccc3)cc2)cc1,76.5%
9,O=C(NCc1ccccc1)Nc1ccccc1CNc1nc(Nc2ccc(OCCN3CCCC3)cc2)ncc1Cl,96.3%
10,CN1C(=O)/C(=C/c2ccc(C(=O)Nc3ncc(Cc4ccc(Cl)cc4)s3)cc2)SC1=S,46.7%
11,CCN1C(=O)N(CC)C2C1NN=c1s/c(=C\c3cccc([N+](=O)[O-])c3)c(=O)n12 (stereo unspecified),12.5%
12,CCN(CC)CCOc1ccc(C(=C(C)c2ccc(Cl)cc2)c2ccc(OCCN(CC)CC)cc2)cc1,-50.6% (active)
13,C/C(=N\NC(=O)c1ccccc1O)c1cccc(/C(C)=N/NC(=O)c2ccccc2O)n1,-2.08% (active)
14,O=[N+]([O-])c1ccc(-c2nc(N3CCOCC3)c3c4c(sc3n2)CCCC4)cc1,82.3%
15,O=C(Nn1c2c(sc1=Nc1ccccc1)C(=O)c1ccccc1C2=O)c1cc2ccc1CCc1ccc(cc1)CC2,67.9%
16,N=C(N)c1ccc(-c2ccc(-c3cc(Cl)cc(Cl)c3)o2)o1,88.8%
17,O=C(NNc1nccc(Nc2ccc(S(=O)(=O)Nc3ccncc3)cc2)n1)c1ccccc1,89.5%
18,O=C1/C(=C/c2cccs2)SC(=S)N1CCCN1CCOCC1,102%
19,CCN(CC)C(=S)SC(SC(=S)N(CC)CC)C(=O)c1nnn(-c2ccc([N+](=O)[O-])cc2)c1C,109%
20,C=C(C)[C@@H]1CC[C@]2(C(=O)O)CC[C@]3(C)[C@H](CC[C@@H]4[C@@]5(C)C[C@@H](Cc6cn(CCO[C@@H]7O[C@H](COC(C)=O)[C@H](OC(C)=O)[C@H](OC(C)=O)[C@H]7OC(C)=O)nn6)[C@H](O)C(C)(C)[C@@H]5CC[C@]43C)[C@@H]12,42.7%

row,SMILES,growth
1,O=C(Cn1cc(CN2CCCCCC2)nn1)Nc1ccc2c(ccn2Cc2ccccc2)c1,86.9%
2,COc1ccc(C(c2cc(OC)c(OC)c(OC)c2)N2CCN(c3ccccc3)CC2)cc1 (stereo unspecified),93.6%
3,CCN(CC)CCNC(=O)c1cn2ncnc(Oc3ccc(NC(=O)Nc4ccc(Cl)c(C(F)(F)F)c4)c(F)c3)c2c1C,30.3%
4,Cc1ccc(-n2c(=S)[nH]c3sc4c(c3c2=O)CCC(=O)C4)cc1,59.9%
5,C/C(Nc1ccc(Cl)c(Cl)c1)=C1\CCOC1=O,87.2%
6,COc1cc(-c2cc(-c3cccs3)c(C#N)c(N3CCOCC3)n2)cc(OC)c1OC,75.8%
7,CCN1CC(=O)N(/N=C2\C(=O)Nc3ccccc32)C1=S,88.5%
8,C=CCn1cc(-c2nc3ccccc3s2)c2cc(-c3ccc4c5c(cccc35)C(=O)N(N)C4=O)ccc21,94.4%
9,N=C(N)c1ccc(-c2ccc(-c3ccc(Cl)cc3)s2)nc1,98%
10,Cc1cc2c(O)c(-c3cccc(Cl)c3)c3sc(=O)oc3c2cc1C,58.8%
11,N#Cc1cccc(NC(=O)c2oc3ccccc3c2-c2cnn(-c3ccccc3)c2)c1,72.5% [50 µM]
12,Cc1cc2c(O)c(-c3cc(Cl)ccc3Cl)c3sc(=O)oc3c2cc1C,81.7%
13,Cc1ccccc1NC(=O)c1sc2nc(C)c(C(=O)/C=C/c3ccccc3)cc2c1N,21.5%
14,COc1cc(NC(C)CCCNC(C)C)c2ncccc2c1OC (stereo unspecified),94.4%
15,COc1cc(CNC(=O)CCCC/C=C/C(C)C)ccc1OCc1nnc(Nc2ccc([N+](=O)[O-])cc2)o1,108%
16,COP(=O)(OC)C(C)(C)CC(=O)CC(C#N)(C#N)C(C#N)C#N,96.2%
17,COC(=O)CCC(=O)C(=O)OC,-12.2% [10 mM] (active)
18,Clc1ccc(CNc2c3ccccc3nc3ccccc23)cc1,70.9%
19,COc1ccc2nc(NC(=O)CSc3nnc4n3S(=O)(=O)c3ccccc3N4C)sc2c1,113%
20,CCc1nc2c(=O)[nH]cnc2o1,102%
